Source: PubChem (National Center for Advancing Translational Sciences (NCATS))
The list is not random: actives were taken first. Their share in the collection is about 10%.
Lamin A splicing: LMNA splicing modulation | Potency, µM (highest dose often 46.1 µM), hits mostly inhibitors | actives 0.01% (n = 200,000) | HeLa LMNA splicing GFP/RFP minigene ratio, 48 h; active = well fitted inhibition curve with a large enough effect in the signal ratio, with a control signal flat, not every such curve was filed as active; inconclusive = small, poorly fitted or top-dose-only effect, or effect the other way, or a change in a side signal; the % refers to the signal ratio
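S3 HeLa cells stably expressing lamin A-EGFP splicing minigene plus DsRed2, 600 cells/well, 48 h compound exposure at 37C. Laser-scanning cytometry; analysed as GFP (500-530 nm)/RFP (575-640 nm) total intensity ratio; 0.5% DMSO vehicle.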
Luc counter: blocks Kinase-Glo luciferase, a counter-screen artifact; Q27757; Kinase-Glo luciferase, ATP luminescence, 8 min; Potency, µM (titrated, usually from 38.3 µM), most hits filed as inhibitors; actives 0.28% (n = 200,000); AID 1379; active = well fitted inhibition curve with a large enough effect; inconclusive = small, poorly fitted or top-dose-only effect; note: nearly all actives have a fitted effect of over 60% in size
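Kinase-Glo luciferase light output from ATP and luciferin was measured with 10 uM ATP, within the enzyme's linear range. Buffer: 50 mM imidazole pH 7.2, 50 mM KCl, 7 mM MgCl2, 0.01% Tween 20, 0.05% BSA; luminescence read after 8 min at ambient temperature.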
PNC assembly inh: blocks assembly of the perinucleolar compartment. PC3M PTB-GFP, PNC prevalence imaging, 16 h; hits give low values. activity change (PNC), negative = inhibition, % at 10 µM. actives 3.1% (n = 140,000);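 active = readout at or below -70, meaning at least 70% loss of cells showing the perinucleolar compartment, a nuclear body marking cancer cells; inconclusive = readout between -30 and a set limit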
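Read-out is percentage of cells bearing a perinucleolar compartment, from automated 20x imaging of fixed, Hoechst-stained PC3M PTB-GFP cells. Cells were seeded 4 h, then exposed 16 h to compound (23 nl of library stock) in duplicate plates.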
ALDH1A1 block: blocks purified human ALDH1A1 activity. actives 7.3% (n = 220,000). Potency, µM (highest dose often 75.3 µM), actives largely listed as inhibitors. P00352. Purified ALDH1A1, NADH fluorescence, propionaldehyde substrate
HPGD inh: blocks human HPGD enzyme activity | AID 894 | actives 4.3% (n = 150,000) | Potency, µM, hits mostly inhibitors | P15428 | purified HPGD, NADH fluorescence kinetic, PGE2 substrate
Target sequence (P15428 whole entry, looked up): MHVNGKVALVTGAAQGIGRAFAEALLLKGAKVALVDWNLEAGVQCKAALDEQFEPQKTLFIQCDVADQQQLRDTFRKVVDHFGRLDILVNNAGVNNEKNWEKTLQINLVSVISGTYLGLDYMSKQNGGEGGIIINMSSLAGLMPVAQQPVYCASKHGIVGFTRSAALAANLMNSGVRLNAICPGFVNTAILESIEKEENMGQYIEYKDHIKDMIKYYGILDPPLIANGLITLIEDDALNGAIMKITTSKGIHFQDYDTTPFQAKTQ
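NADH formation kinetics: reaction with 30 uM PGE2 and 1 mM NAD+ (final), 20 nM enzyme, Tris-HCl pH 8 with Tween 20, after 15 min compound preincubation at room temperature. Fluorescence change, last versus first of five reads.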
Numbers stand for hits; . = inactive; ? = inconclusive; / = no result given; [ ] = dose if it differs, or a comment. Unless noted, calls come from the whole dose curve; as a rule, active = well fitted inhibition curve with a large enough effect (not every such curve was filed as active); inconclusive = small, poorly fitted or top-dose-only effect, or another doubt; inactive = no such curve, though single readings can be large or run the other way.

SMILES	Lamin A splicing	Luc counter	PNC assembly inh	ALDH1A1 block	HPGD inh
N=C1S/C(=C\c2cn[nH]c2-c2ccc(F)cc2)C(=O)N1c1ccccc1F	.	.	?	.	13µM
CCOC(=O)c1c(-c2ccccc2)nc2ccccn12	.	.	.	.	.
CCOC(=O)C1CCC(CN(Cc2ccc(Cl)cc2)S(=O)(=O)c2ccc(F)c(C(=O)Nc3cccc(F)c3)c2)CC1 (centres undefined)	.	/	/	/	/
COc1ccc(Cn2c(O)cc(=O)[nH]c2=O)cc1	.	.	.	?	.
COc1cc2c(cc1OC)CN(C(=O)CCCOc1ccc(Cl)cc1Cl)CC2	.	.	?	.	35.5µM
C=CCNC(=S)N1CCN(c2ccc([N+](=O)[O-])cc2)CC1	?	/	.	?	/
COc1cc(C(=S)N2CCCCC2)ccc1OCC(=O)N1CCCC1	.	.	?	22µM	.
CC(C)C[C@@H](CC(=O)N[C@H](CC(=O)N[C@@H]1CCNC[C@H]1C(=O)N[C@H](CC(=O)N[C@@H](CCC(=O)O)CC(=O)O)CC(C)C)C(C)C)NC(=O)[C@@H]1CNCC[C@H]1N	/	.	/	.	.
O=C1CS/C(=N/N=C/c2ccccc2OS(=O)(=O)c2ccccc2)N1	?	.	?	.	.
Cc1ccc(S(=O)(=O)N(CC(=O)NCCSCc2ccco2)c2ccc(F)cc2)cc1	/	/	/	28.2µM	/
CCN(CCCCN1C(=O)c2ccccc2C1=O)c1ccc2c(c1)C(=O)N(C)C2=O	.	.	.	?	10µM
Cc1ccc(-c2noc(CCC(=O)Nc3ccccc3C)n2)cc1	?	.	.	.	.
CC(=O)c1cc(C#N)c(SCC(=O)OC(C)(C)C)nc1C	.	.	.	6.3µM	.
O=C(CSc1nc2ccsc2c(=O)n1Cc1ccccc1F)NCc1ccccc1Cl	.	/	/	/	/
Cc1cccc(-n2c(C)cc(/C=C3\C(=N)N4N=C(CC(C)C)SC4=NC3=O)c2C)c1	.	.	.	?	?
CC(=O)N1CCN(CC(=O)Nc2cc([N+](=O)[O-])ccc2Cl)CC1	/	/	/	35µM	/
CC(C)=CC(=O)NCCc1ccccc1	.	?	.	?	20µM
CN(C)Cc1ccccc1-c1cc(NCc2cccs2)ncn1	.	/	/	.	/
Cc1ccc2cc(CN(Cc3ccc4c(c3)OCO4)Cc3nnnn3Cc3ccco3)c(=O)[nH]c2c1C	.	.	.	?	.
C=CCN1C(=O)CN=C1Nc1cc(C)ccc1C	.	.	.	3.5µM	.
COc1cc2c(cc1OC)C(COc1ccc(C(C)C)cc1)N(C(=O)c1ccc(S(=O)(=O)N3CCCC3)cc1)CC2 (centres undefined)	.	/	/	/	/
Cc1nc(Nc2ccccc2)c2nc(-c3ccccc3)n(CCCN3CCCCC3C)c2n1 (centres undefined)	/	.	/	.	.
O=C1C=C(NNC(=O)c2ccncc2)CC(c2ccccc2)C1 (centres undefined)	.	.	/	8.9µM	/
Cc1ccccc1NC(=O)C1CCN(c2cc(-c3ccccc3)nc3ncnn23)CC1	?	.	-114	?	?
C=CC[C@H]1CC(Cc2ccccc2)=C[C@H](CC=C)N1	.	.	-81	?	.
SMILES	Lamin A splicing	Luc counter	PNC assembly inh	ALDH1A1 block	HPGD inh
COc1cccc(C2NC(=O)NC(O)(C(F)(F)F)C2C(=O)c2cccnc2)c1OC (centres undefined)	.	.	?	11µM	.
NC(=O)c1ccc([N+](=O)[O-])cc1	/	/	/	.	.
Cc1ccc(NC(=O)CNc2ccc(OC(C)C)cc2)c(C)c1	.	.	.	4.5µM	.
CO[C@@H]1COC(=O)C/C=C\[C@@H](C)[C@@H]2C=C[C@H](O)[C@@H](COC(=O)CCC[C@H]1C)O2	/	/	/	.[13.5 µM]	/
Cc1cc(=O)n(Cc2ccc(F)cc2Cl)c2c1c(C)nn2C	.	/	/	/	/
O=S(=O)(C[C@H](O)C(Cl)(Cl)Cl)NNc1ccccc1	/	.[7.66 µM]	/	.[13.5 µM]	.
Cc1ccc(C)c2[nH]c(=O)c(CCNC(=O)c3ccc(S(=O)(=O)N(C)C)cc3)cc12	.	.	.	22.4µM	.
Fc1ccc(CSc2ncnc3scc(-c4ccccc4)c23)cc1	?	.	.	.	.
CC1CCN(S(=O)(=O)c2cnc(Cl)c(Br)c2)CC1	.	.	.	0.126µM	.
Nc1nnc(CCC2CCCCC2)s1	.	.	.	.	.
COc1ccc(CN2C3CCCC2CC(NC(=O)Nc2ccccc2C)C3)cc1 (centres undefined)	.	.	-100.0	.	.
